The record followed here is PubChem BioAssay (Tox21).

A number with no mark means an inactive call. Records with an inconclusive call do not appear. The source made the active and inactive calls. Unless noted, the call rests on the fitted dose curve; in most records, active means well fitted curve in the direction sought with a large enough effect in the repeat runs; inconclusive means weak or mixed curves; inactive means no such curve, though single readings can be large; an effect the other way counts as inactive or inconclusive.

The nature of assay [1]: A CellTox Green Cytotoxicity Assay to monitor cytotoxicity in HepG2 cells - 0 hour (AID 1224882). Further: nearly all actives have a fitted effect of over 35% in size. The essentials: (§1)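 Cells and non-lytic dye reagent are dispensed together (600 HepG2 cells/well) and incubated 5 h before DMSO compound transfer. Kinetic fluorescence is then recorded in the same wells during 40 h at 37 C.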
The nature of assay [2]: A CellTox Green Cytotoxicity Assay to monitor cytotoxicity in HepG2 cells - 32 hour (AID 1224883). Further: nearly all actives have a fitted effect of over 50% in size. The essentials: as §1
The nature of assay [3]: A CellTox Green Cytotoxicity Assay to monitor cytotoxicity in HEK293 cells - 8 hour (AID 1224884). Further: nearly all actives have a fitted effect of over 35% in size. A digest of the protocol:
(§2)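 Cells (HEK293, 600/well) and dye reagent are dispensed together. After 5 h at 37 C, 23 nL compound is pinned in. Plates stay at 37 C for 40 h with fluorescence read at 0h, 8h, 16h, 24h, 32h and 40h.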

The nature of assay [4]: qHTS RealTime-Glo MT Cell Viability Assay in HepG2 cells - 16 hour (AID 1224885). Further: nearly all actives have a fitted effect of over 50% in size. A digest of the protocol: (§3)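 Viability was tracked continuously by NanoLuc luminescence from prosubstrate reduced by living HepG2 cells, at successive time points over 40 h of compound exposure. Cells with reagent were preincubated 5 h at 37 °C before compound addition.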
(In general: qHTS replaces the single test concentration by a dilution series.)

A short description of assay [5]: qHTS RealTime-Glo MT Cell Viability Assay in HEK293 cells - 24 hour (AID 1224886). Further: top concentration of the series differs between compounds; nearly all actives have a fitted effect of over 50% in size. A digest of the protocol: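 Viability tracked continuously by luminescence as live cells reduce a prosubstrate for NanoLuc; HEK293 cells preincubated 5 h, compound-treated at 37 C, and read at 0, 8, 16, 24, 32 and 40 h.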
The nature of assay [6]: qHTS RealTime-Glo MT Cell Viability Assay in HEK293 cells - 8 hour (AID 1224887). Further: top concentration of the series differs between compounds; nearly all actives have a fitted effect of over 50% in size. The essentials:
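Real-time viability in HEK293: signal arises when living cells convert a prosubstrate for NanoLuc in the medium, so luminescence tracks viable cell number. Compound (23 nL, DMSO) added 5 h post-seeding; kinetic reads at 0–40 h, 37 C.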

A short description of assay [7]: A CellTox Green Cytotoxicity Assay to monitor cytotoxicity in HEK293 cells - 16 hour (AID 1224888). Further: nearly all actives have a fitted effect of over 35% in size. The essentials: as §2
A short description of assay [8]: qHTS RealTime-Glo MT Cell Viability Assay in HepG2 cells - 0 hour (AID 1224889). Further: nearly all actives have a fitted effect of over 50% in size. The essentials:
as §3

A short description of assay [9]: A CellTox Green Cytotoxicity Assay to monitor cytotoxicity in HepG2 cells - 8 hour (AID 1224890). Further: nearly all actives have a fitted effect of over 45% in size. A digest of the protocol: as §1
Assay [10] is described as follows: qHTS assay to identify small molecule antagonists of the androgen receptor (AR) signaling pathway using the MDA cell line in the presence of 0.5 nM R1881 - cell viability counter screen (AID 1259242). Further: nearly all actives have a fitted effect of over 45% in size. The essentials:
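Steps: plate MDA-kb2 cells, rest 5 hr at 37C without CO2; pin in compounds in DMSO; add R1881 to 0.5 nM final; incubate 16 hr; add CellTiter-Fluor, 30 min; read fluorescence.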

Assay [11] can be described thus: qHTS assay to identify small molecule HDAC inhibitors (AID 1259364).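 Further: wild-type HCT-116 cells with endogenous class I/II HDAC activity; top concentration of the series differs between compounds; nearly all actives have a fitted effect of over 45% in size.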 A digest of the protocol:
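Cells (HCT-116, wild type) are seeded at 1,500 per well, incubated overnight, treated with compound in DMSO for 2 hr, then developed with HDAC-Glo I/II reagent for 30 min at room temperature.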

Assay [12] is described as follows: qHTS assay to identify small molecule HDAC inhibitors - cell viability counter screen (AID 1259365). A digest of the protocol:
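HCT-116 wild-type, overnight attachment; 2hr drug exposure, 37C; CellTiter-Glo luminescent ATP readout after 30min RT.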

A short description of assay [13]: qHTS assay to identify small molecule antagonists of the sonic hedgehog signaling (Shh) pathway - cell viability counter screen (AID 1259367). Further: nearly all actives have a fitted effect of over 55% in size. The essentials:
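Viability was read by CellTiter-Fluor fluorescence in the same wells, reagent added 23 hr into compound treatment and incubated 1 hr at 37C. The 3T3 Gli1-Luc reporter cells (2,000/well) received conditioned medium after compound and ran 24 hr.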

Assay [14] is described as follows: qHTS assay to identify small molecule agonists of the sonic hedgehog signaling (Shh) pathway (AID 1259368; calls by dose curve;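 further: NIH/3T3-derived 3T3Gli1-Luc cells carrying a stable Gli1-driven firefly luciferase reporter; series mostly up to about 92 µM; nearly all actives have a fitted effect of over 15% in size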). The essentials: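 Cells of a mouse NIH/3T3 clone stably expressing luciferase under the Gli1 transcriptional response element are exposed to test chemicals for 24 hr at 37 C. Pathway activation is detected as a rise in luminescence.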
Assay [15] can be described thus: qHTS assay to identify small molecule antagonists of the sonic hedgehog signaling (Shh) pathway (AID 1259369; calls by dose curve; further: nearly all actives have a fitted effect of over 45% in size; further: potency means the concentration at half of the fitted maximal effect). A digest of the protocol: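 Cells are plated and held 4hr at 37 C, compounds (DMSO) are pinned in, conditioned medium is added to stimulate the pathway, and after 24hr luciferase reagent is added for 30min before luminescence is read.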
Assay [16] concerns the target Estrogen receptor (Homo sapiens) (UniProt P03372). Put plainly: qHTS assay to identify small molecule antagonists of the estrogen receptor alpha (ER-alpha) signaling pathway using the BG1 cell line in the presence of 0.1 nM 17-beta-estradiol (AID 1259244). Further: nearly all actives have a fitted effect of over 50% in size. A digest of the protocol:
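Antagonist mode: compounds in DMSO are pinned onto VM7Luc4E2 reporter cells, 0.1 nM final 17beta-estradiol is added, and after 22 h at 37C luciferase luminescence is measured with ONE-Glo.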

A short description of assay [17]: qHTS assay to identify small molecule agonists of the sonic hedgehog signaling (Shh) pathway - cell viability counter screen (AID 1259366). Further: nearly all actives have a fitted effect of over 50% in size. Further: potency means the concentration at half of the fitted maximal effect. A digest of the protocol:
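Compounds in DMSO were pin-transferred onto 3T3 Gli1-Luc cells that had settled 4hr; plates then stood 24hr at 37C and 5% CO2. One hour before the end, CellTiter-Fluor was added and fluorescence recorded.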

Assay [18] in a line: qHTS assay to identify small molecule antagonists of the estrogen receptor alpha (ER-alpha) signaling pathway using the BG1 cell line in the presence of 0.1 nM 17-beta-estradiol - cell viability counter screen (AID 1259241). Further: nearly all actives have a fitted effect of over 40% in size. The essentials: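 Following 5 days in phenol red-free medium with charcoal-stripped serum, VM7Luc4E2 cells received test compounds alongside 0.1 nM 17beta-estradiol (final) at 37C for 22 hr. Live cells were then quantified via protease-substrate fluorescence.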

Assay [19] in a line: qHTS assay to identify small molecule phospholipidosis (PLD) inducers (AID 1259344; active means well fitted curve in the direction sought with a large enough effect; an effect the other way counts as inactive or inconclusive). A digest of the protocol:
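Phospholipid accumulation was scored by imaging: fixed, Hoechst-counterstained HepG2 cells stained with LipidTOX Red after 24 h compound exposure at 37 C. Read-outs were pit count and pit intensity per well or per cell, with amiodarone and DMSO controls.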
On the % scale 0 is the no-effect control and ±100 the full control effect.

Estrogen receptor (Homo sapiens), sequence (P03372 whole entry, looked up): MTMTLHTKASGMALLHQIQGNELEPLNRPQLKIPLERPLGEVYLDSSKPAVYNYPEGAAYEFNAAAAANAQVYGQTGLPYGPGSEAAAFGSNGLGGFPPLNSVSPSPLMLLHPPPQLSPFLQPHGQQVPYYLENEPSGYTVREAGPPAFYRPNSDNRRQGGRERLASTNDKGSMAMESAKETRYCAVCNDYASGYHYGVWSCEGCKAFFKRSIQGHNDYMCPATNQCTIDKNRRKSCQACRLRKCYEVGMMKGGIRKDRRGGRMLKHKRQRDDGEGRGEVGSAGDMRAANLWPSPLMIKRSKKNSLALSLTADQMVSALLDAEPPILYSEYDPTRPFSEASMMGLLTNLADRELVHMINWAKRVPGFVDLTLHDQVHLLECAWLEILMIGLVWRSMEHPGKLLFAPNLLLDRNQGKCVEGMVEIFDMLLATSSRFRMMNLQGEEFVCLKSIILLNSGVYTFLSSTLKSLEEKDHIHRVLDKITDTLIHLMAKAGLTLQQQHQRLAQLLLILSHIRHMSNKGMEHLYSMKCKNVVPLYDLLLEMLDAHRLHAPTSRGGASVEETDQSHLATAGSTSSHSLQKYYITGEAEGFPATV

On to `CCCCCCCCCCCCCCCCCBr`, for which the cytotoxicity in [1] is -6.85% [at 15.8 µM]. Further, the cytotoxicity increase in assay [2] is -10.1% [at 15.8 µM]; in assay [3] it was -3.41% [at 15.8 µM]; in assay [9] it was -11.1% [at 15.8 µM]. Besides, the activity change, negative = cytotoxic in assay [4] was -3.91% [at 15.8 µM]. Further, the activity change, negative = cytotoxicity in [5] is -0.166% [at 15.8 µM]; in [6], 2.84% [at 15.8 µM]; in assay [8] it was -6.2% [at 15.8 µM]; in assay [12] it was 0.135% [at 19 µM]. The activity change was -5.91% [at 15.8 µM, stronger effect = higher value] in assay [7] and -0.456% [at 18.9 µM] in assay [14]. For the same molecule, the viability change, negative = cytotoxic is -0.565% [at 19 µM] in assay [10] and -1.98% [at 19 µM] in assay [13]. Further, the activity change, negative = inhibition is 6.57% [at 19 µM] in [11] and -0.552% [at 19 µM] in assay [15].
Regarding `CC(C)(C)c1cc(CCC(=O)OCC(COC(=O)CCc2cc(C(C)(C)C)c(O)c(C(C)(C)C)c2)(COC(=O)CCc2cc(C(C)(C)C)c(O)c(C(C)(C)C)c2)COC(=O)CCc2cc(C(C)(C)C)c(O)c(C(C)(C)C)c2)cc(C(C)(C)C)c1O`, the Potency result in assay [1], in assay [2], in assay [3], in [4], in [5] and in assay [6] was “inactive” throughout. The Potency entry in assay [7], in assay [8], in [9], in assay [10], in [16] and in [11] was “inactive” in each case. Also, the Potency result in assay [17], in [13] and in [15] was “inactive” throughout. For the same molecule, the result in assay [12] and in assay [14] was inactive.
As to `CCCCCCCCCC(=O)OCC`, the Potency entry in [1], in assay [2], in [3], in assay [4], in assay [6] and in [7] was “inactive” throughout. Further, the Potency entry in assay [8], in assay [9], in assay [18], in assay [10], in assay [16] and in assay [11] was “inactive” throughout. Also, the Potency entry in [17], in [13] and in assay [15] was “inactive” throughout. Also, the result in assay [12] and in assay [14] was inactive.
Regarding `CC(=O)c1ccc2c(c1)[C@H](NC(=O)c1ccc(F)cc1)[C@@H](O)C(C)(C)O2`, the Potency result in assay [1], in assay [2], in assay [3], in [4], in [5] and in [6] was “inactive” throughout. Further, the Potency entry in assay [7], in assay [8], in assay [9], in assay [10], in assay [11] and in assay [15] was “inactive” each time. Further, the molecule was classed as inactive in assay [12] and in [14].
As for `NC1CCN(c2nc3c(cc2F)c(=O)c(C(=O)O)cn3-c2ccc(F)cc2F)C1` (centres undefined), the Potency entry in [1], in assay [2], in assay [3], in [4], in assay [5] and in assay [6] was “inactive” in each case. The Potency result in assay [7], in [8], in assay [9], in assay [10], in assay [19] and in [11] was “inactive” each time. In addition, the Potency result in [17], in assay [13] and in [15] was “inactive” throughout. For the same molecule, the result in assay [12] and in assay [14] was inactive.
In the case of `CC1=CC(=O)/C(=C(/C)O)C(=O)O1`, the Potency result in assay [1], in assay [2], in assay [3], in assay [4], in assay [5] and in [6] was “inactive” each time. For the same molecule, the Potency result in assay [7], in assay [8], in assay [9], in assay [18], in assay [10] and in assay [11] was “inactive” in each case. The Potency entry in [17], in [13] and in assay [15] was “inactive” throughout. Moreover, the call in assay [12] and in assay [14] was inactive.
With `CC[C@@H]1C[C@H](N(Cc2cc(C(F)(F)F)cc(C(F)(F)F)c2)C(C)=O)c2cc(C(F)(F)F)ccc2N1C(=O)OC(C)C`, the Potency entry in assay [1], in assay [2], in assay [3], in assay [4], in assay [6] and in [7] was “inactive” in each case. In addition, the Potency entry in assay [8], in assay [9], in [18], in [10], in [16] and in assay [11] was “inactive” throughout. In addition, the Potency entry in [17] and in [13] was “inactive” in each case. The molecule was called inactive in assay [12] and in assay [14]. Further, the Potency in [15] is 9.69 µM (active).
Take `CCc1nn(C2CCCCC2)c2cc(C3(C#N)CCC(C(=O)O)CC3)ccc12` (centres undefined): the Potency entry in [1], in assay [2], in assay [3], in assay [4], in [5] and in [6] was “inactive” throughout. The Potency result in assay [7], in assay [8], in assay [9], in assay [10], in assay [11] and in assay [15] was “inactive” throughout. For the same molecule, the outcome in [12] and in [14] was inactive. Moreover, in assay [17], the Potency is 30.6 µM (active).
